Outcome and Potency data for 34 molecules are collected here from PubChem BioAssay (NCATS).

Molecules are shown by their SMILES. Results filed as inconclusive are left out. Entries that show only a call come without a potency. The source made the active and inactive calls. Unless noted, calls follow the shape of the dose curve; as a rule, active = well fitted curve in the direction sought with a large enough effect; inconclusive = small, poorly fitted or top-dose-only effect, or another doubt; inactive = no such curve, though single readings can be large; an effect the other way counts as inactive or inconclusive.

Test [1] has as its target Mitogen-activated protein kinase 10 (Mus musculus) (UniProt Q61831). As to the kind of experiment: JNK3 AlphaScreen Assay (AID 530; active = well fitted curve in either direction with a large enough effect, not every such curve was filed as active;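 also: kinase came from lysate of stimulated human HepG2 cells; signal reports phosphorylation of biotinylated GST-cJun 1-79 at Ser73 with 10 µM ATP; series mostly up to about 57 µM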). In a few lines: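 Room-temperature AlphaScreen kinase assay; pre-activated HepG2 lysate as JNK3 source, biotin-GST-cJun(1-79) substrate, 10 uM ATP, compound 15 min preincubation.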
In test [2] the target is Cytochrome P450 3A4 (Homo sapiens) (UniProt P08684). As to the kind of experiment: qHTS Assay for Inhibitors and Substrates of Cytochrome P450 3A4 (AID 884). Also: nearly all actives have a fitted effect of over 50% in size. Also: potency is read from the fitted curve at half-maximal effect. A digest of the protocol:
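20 nM human CYP3A4 with 25 uM Luciferin-PPXE (at KM) in 200 mM KPO4, preincubated 10 min with compound; NADPH regeneration started a 60 min RT reaction. Luciferin detected by luminescence, normalized to 57 uM ketoconazole as full inhibition.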

The target in test [3] is 3',5'-cyclic-AMP phosphodiesterase 4B (Homo sapiens) (UniProt Q07343). Description: qHTS Assay for Inhibitors of PDE-IV (AID 607; active = well fitted activation curve with a large enough effect in the main read-out, with a control signal flat, not every such curve was filed as active). A digest of the protocol: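 The readout is membrane depolarisation from a cAMP-sensing CNG channel, detected with a potential dye at ex 535/em 590. Cells were HEK293-derived (endogenous PDE-IV) at 1000 cells/well, titrated up to 22.9 uM final.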
3',5'-cyclic-AMP phosphodiesterase 4B (Homo sapiens), sequence (Q07343 whole entry, looked up): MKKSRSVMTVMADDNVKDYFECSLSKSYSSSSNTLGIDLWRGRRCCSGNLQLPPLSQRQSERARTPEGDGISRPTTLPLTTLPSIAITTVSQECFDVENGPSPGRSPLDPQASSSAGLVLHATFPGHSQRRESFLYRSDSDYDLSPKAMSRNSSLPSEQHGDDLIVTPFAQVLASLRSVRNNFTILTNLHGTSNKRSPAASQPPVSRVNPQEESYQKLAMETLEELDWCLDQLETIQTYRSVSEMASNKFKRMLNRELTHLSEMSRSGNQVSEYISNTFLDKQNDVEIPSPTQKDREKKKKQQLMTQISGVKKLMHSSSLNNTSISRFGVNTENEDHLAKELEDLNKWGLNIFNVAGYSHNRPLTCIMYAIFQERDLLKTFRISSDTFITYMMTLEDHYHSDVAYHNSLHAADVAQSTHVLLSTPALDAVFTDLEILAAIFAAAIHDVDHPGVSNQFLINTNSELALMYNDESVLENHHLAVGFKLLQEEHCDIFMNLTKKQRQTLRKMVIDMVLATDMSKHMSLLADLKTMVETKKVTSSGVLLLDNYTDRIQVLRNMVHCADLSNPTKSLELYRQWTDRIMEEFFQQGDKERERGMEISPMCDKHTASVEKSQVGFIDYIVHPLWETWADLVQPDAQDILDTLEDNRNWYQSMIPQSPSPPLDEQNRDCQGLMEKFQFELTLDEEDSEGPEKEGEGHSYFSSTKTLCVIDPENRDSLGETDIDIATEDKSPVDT
(In qHTS, concentration-response curves come from the screen itself.)

Test [4] concerns the target Cytochrome P450 3A4 (Homo sapiens) (UniProt P08684). Description: qHTS Assay for Activators of Cytochrome P450 3A4 (AID 885). Also: nearly all actives have a fitted effect of over 65% in size. In a few lines:
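Steps: enzyme/substrate mix dispensed; compound added, 10 min RT; NADPH regeneration solution added, 60 min RT; luciferin detection buffer stops reaction; 20 min later luminescence measured.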

Cytochrome P450 3A4 (Homo sapiens), sequence (P08684 whole entry, looked up): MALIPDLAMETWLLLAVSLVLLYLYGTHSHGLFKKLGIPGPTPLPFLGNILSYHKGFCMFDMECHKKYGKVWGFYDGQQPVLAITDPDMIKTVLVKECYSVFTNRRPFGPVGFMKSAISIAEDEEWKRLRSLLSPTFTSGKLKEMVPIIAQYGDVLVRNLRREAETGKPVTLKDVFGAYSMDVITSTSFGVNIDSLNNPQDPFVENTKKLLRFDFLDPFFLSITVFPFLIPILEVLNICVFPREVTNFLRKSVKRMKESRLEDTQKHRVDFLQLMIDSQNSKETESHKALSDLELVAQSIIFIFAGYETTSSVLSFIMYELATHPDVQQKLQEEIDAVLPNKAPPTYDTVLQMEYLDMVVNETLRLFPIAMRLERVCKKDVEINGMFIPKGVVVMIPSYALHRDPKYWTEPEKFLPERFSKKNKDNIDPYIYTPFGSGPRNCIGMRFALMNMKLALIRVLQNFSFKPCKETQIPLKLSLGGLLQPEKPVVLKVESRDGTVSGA

With `CCCCCCN(C(=O)CCCCCN1C(=O)NC(c2ccc([N+](=O)[O-])cc2)C(C(=O)OCc2ccccc2)=C1C)C(C(=O)NCCCC)c1ccc(OCC(=O)OC)c(C(=O)OC)c1` (stereo unspecified), the outcome in test [1] was inactive. The Potency in test [2] was 2 µM (active).

Take `COC(=O)[C@@]1(Cc2ccccc2)[C@H]2c3cc(C(=O)N4CCCC4)n(CCN4CNCC4=O)c3C[C@H]2CN1C(=O)c1ccccc1`: the molecule was classed as inactive in test [1] and in test [3]. The Potency entry in test [4] is “inactive”.

`CC(=O)N1C2(C=CC1(C)C(=O)NCc1ccc(C)o1)CCCCC2` (stereo unspecified): the outcome in test [1] was inactive. For the same molecule, the Potency entry in test [2] was “inactive”.

`COC(=O)N1[C@H](C)C=C[C@]1(Cc1ccccc1)C(=O)O`: the result in test [1] was inactive. Besides, in test [2], the Potency entry is “inactive”.

`COC(=O)[C@@]1(Cc2ccccc2)C=C[C@@H](C)N1C(=O)c1ccccc1`: in test [1], the result was inactive. For the same molecule, the Potency entry in test [2] was “inactive”.

As for `CCCn1c(C)nc2c(NCCCN(C)C)nc(C)nc21`, the molecule was classed as inactive in test [1]. Further, the Potency result in test [2] was “inactive”.

On to `CNC(=O)C1(CC(C)C)C=CCN1C(=O)c1ccccc1` (stereo unspecified), for which the molecule was called inactive in test [1]. Besides, the Potency result in test [2] was “inactive”.

As to `CC(=O)N1[C@H](Cc2ccccc2)C=C[C@]1(C)C(=O)NCc1cc(F)cc(C(F)(F)F)c1`, the outcome in test [1] was inactive. Also, in test [2], the Potency was 6.31 µM (active). In addition, the Potency result in test [4] is “inactive”.

For the molecule `COCCNC(=O)C1(C)C=CC2(CCCCC2)N1C(=O)c1ccccc1` (stereo unspecified), in test [1], the molecule was called inactive. Further, the Potency in test [2] is 15.8 µM (active). In addition, the Potency entry in test [4] is “inactive”.

`CNC(=O)C1(C)C=CCN1C(=O)OC` (stereo unspecified): the call in test [1] was inactive. For the same molecule, the Potency entry in test [2] is “inactive”.

For `CNC(=O)[C@@]1(C)C=C[C@@H](Cc2ccccc2)N1C(C)=O`, the outcome in test [1] was inactive. Moreover, the Potency result in test [2] was “inactive”.

For `COC(=O)c1ccc(C(/C=C/[C@@H](C)C(=O)NCc2ccccc2)NC(=O)OCc2ccccc2)cc1` (stereo partly specified), the molecule was classed as inactive in test [1]. Also, the Potency in test [2] is 5.01 µM (active). For the same molecule, the Potency entry in test [4] was “inactive”.

For the molecule `CCCCCCN(C(=O)CCCCCN1C(=O)NC(c2ccc(C(F)(F)F)cc2)C(C(=O)OCc2ccccc2)=C1C)C(C(=O)NCCCC)c1ccc(OCC(=O)OC)c(C(=O)OC)c1` (stereo unspecified), the outcome in test [1] was inactive. Also, in test [2], the Potency is 3.98 µM (active). In addition, the Potency result in test [4] is “inactive”.

In the case of `COC(=O)N1CC=CC1(C)C(=O)O` (stereo unspecified), the outcome in test [1] was inactive. In addition, in test [2], the Potency entry was “inactive”.

As for `CC(=O)N1CC=CC1(CC(C)C)C(=O)NCCc1c[nH]c2ccccc12` (stereo unspecified), in test [1], the outcome was inactive. In test [2], the Potency is 3.98 µM (active). Besides, the Potency entry in test [4] was “inactive”.

`CC(C)(C)NC(=O)C(c1ccc(I)cc1)N(CCN1CCOCC1)C(=O)CCCNC(=O)c1ccccc1` (stereo unspecified): the call in test [1] was inactive. In addition, in test [2], the Potency was 3.98 µM (active). Also, the Potency result in test [4] was “inactive”.

Regarding `CN(C)C(=O)[C@H]1C[C@@H]1[C@H](NC(=O)OCc1ccccc1)c1ccccc1`, the result in test [1] was inactive. Besides, the Potency in test [2] was 7.94 µM (active). Also, in test [4], the Potency result was “inactive”.

On to `COC(=O)c1ccc(C(NC(=O)OCc2ccccc2)/C(=C/[C@@H](C)C(=O)NCc2ccc(C)o2)c2cccnc2)cc1` (stereo partly specified), for which the result in test [1] was inactive. Moreover, in test [2], the Potency is 15.8 µM (active). The Potency entry in test [4] was “inactive”.

On to `CNC(=O)[C@@]1(Cc2ccccc2)C=C[C@@H](C)N1C(C)=O`, for which the call in test [1] was inactive. In test [2], the Potency result is “inactive”.

Regarding `CN(C)C(=O)[C@]1(C)C[C@H]1[C@H](NC(=O)CNC(=O)[C@@H]1CCCN1C(=O)[C@]1(C)C[C@H]1[C@H](NC(=O)OCc1ccccc1)c1ccccc1)c1ccccc1`, the molecule was called inactive in test [1]. For the same molecule, the Potency in test [2] is 0.398 µM (active). Further, in test [4], the Potency result is “inactive”.

Take `COC(=O)[C@@H]1CCCN1C(=O)[C@H]1C[C@@H]1[C@H](NC(=O)OCc1ccccc1)c1ccccc1`: the result in test [1] was inactive. In addition, the Potency in test [2] is 10 µM (active). In addition, the Potency entry in test [4] is “inactive”.

For `COC(=O)c1ccc(C(NC(=O)OCc2ccccc2)/C(F)=C/[C@@H](C)C(=O)Nc2ccc(OC)cc2)cc1` (stereo partly specified), the outcome in test [1] was inactive. The Potency in test [2] is 2 µM (active). Besides, the Potency entry in test [4] is “inactive”.

`COCCNC(=O)[C@H](C)/C=C(\c1cccnc1)C(NC(=O)OCc1ccccc1)c1ccc(C(=O)OC)cc1` (stereo partly specified): in test [1], the molecule was called inactive. The Potency in test [2] is 5.01 µM (active). The Potency entry in test [4] was “inactive”.

Consider `COC(=O)N1[C@H](C)C=C[C@]1(Cc1ccccc1)C(=O)OC`, for which, in test [1], the result was inactive. Moreover, the Potency result in test [2] was “inactive”.

For `COC(=O)C1(C)C=CCN1C(=O)c1ccccc1` (stereo unspecified), the call in test [1] was inactive. For the same molecule, the Potency entry in test [2] is “inactive”.

`CC(=O)N1[C@H](C)C=C[C@]1(Cc1ccccc1)C(=O)NCc1cc(F)cc(C(F)(F)F)c1`: the call in test [1] was inactive. Also, the Potency in test [2] is 3.16 µM (active). Moreover, in test [4], the Potency entry was “inactive”.

In the case of `CC(C)NC(=O)[C@@H]1C[C@@]1(C)[C@@H](NC(=O)OCc1ccccc1)c1ccccc1`, the molecule was classed as inactive in test [1]. In addition, in test [2], the Potency was 10 µM (active). For the same molecule, the Potency entry in test [4] is “inactive”.

Regarding `COC(=O)c1ccc(C(NC(=O)OCc2ccccc2)/C(I)=C/[C@@H](C)C(=O)NCc2ccncc2)cc1` (stereo partly specified), in test [1], the outcome was inactive. The Potency in test [2] was 1.58 µM (active).

`CC1(C(=O)O)C=CCN1C(=O)c1ccccc1` (stereo unspecified): the outcome in test [1] was inactive. The Potency result in test [2] is “inactive”.

Take `COC(=O)N1[C@H](Cc2ccccc2)C=C[C@]1(C)C(=O)O`: in test [1], the molecule was called inactive. Also, in test [2], the Potency result is “inactive”.

Take `COC(=O)c1ccc(C(NC(=O)OCc2ccccc2)/C(=C/[C@@H](C)C(=O)N[C@@H](CO)Cc2ccccc2)c2cccnc2)cc1` (stereo partly specified): in test [1], the call was inactive. In addition, the Potency in test [2] was 1 µM (active). The Potency result in test [4] is “inactive”.

As for `CCC[C@@H]1C[C@@]1(CCC)[C@@H](NC(=O)c1ccccc1)c1ccc(C(=O)OC)cc1`, in test [1], the molecule was classed as inactive. In addition, the Potency in test [2] was 6.31 µM (active). The Potency result in test [4] was “inactive”.

As to `CCCn1c(C)nc2c(NCCO)nc(C)nc21`, the molecule was called inactive in test [1]. In test [2], the Potency result was “inactive”.

`CC(Cc1ccccc1)C(=O)NCc1ccncc1` (stereo unspecified): the result in test [1] was inactive. In addition, in test [2], the Potency is 2.51 µM (active). Further, the Potency entry in test [4] was “inactive”.
